# Source: the supplement of paper PMC10681739
# Assays:
# [1] = molecular target: T1, ETS1 (UniProt P14921); experiment: ETS1 binding intensity (PBM fluorescence), ETS1 alone (arbitrary fluorescence units); higher = stronger binding; conditions: ETS1 concentration 1 nM; RUNX1 concentration 0 nM
# T1 sequence: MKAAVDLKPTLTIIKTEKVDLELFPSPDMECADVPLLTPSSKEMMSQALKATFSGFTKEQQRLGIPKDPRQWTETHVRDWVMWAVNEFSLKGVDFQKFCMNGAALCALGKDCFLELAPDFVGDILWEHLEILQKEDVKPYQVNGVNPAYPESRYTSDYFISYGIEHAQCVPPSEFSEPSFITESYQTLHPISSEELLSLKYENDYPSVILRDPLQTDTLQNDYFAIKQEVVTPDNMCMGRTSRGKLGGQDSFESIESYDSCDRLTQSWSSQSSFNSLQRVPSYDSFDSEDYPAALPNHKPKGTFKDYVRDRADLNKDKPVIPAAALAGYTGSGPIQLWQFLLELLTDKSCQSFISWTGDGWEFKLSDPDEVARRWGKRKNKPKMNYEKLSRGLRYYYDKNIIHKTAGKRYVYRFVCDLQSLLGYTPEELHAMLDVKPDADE
# [2] = molecular target: T1, ETS1; experiment: ETS1 binding intensity (PBM fluorescence) in presence of RUNX1, normalised to ETS1-only experiment (arbitrary fluorescence units); higher = stronger binding; conditions: ETS1 concentration 1 nM; RUNX1 concentration 25 nM
Sequence,ETS1 binding intensity [1],ETS1 binding intensity [2]
CTGCGTCCCGGAAGGAGCGAGCTTGCGGAGCGTGAA,710,542
TTTTCCGACGGAAGCCTTACTGCCGCAAACGTCACT,556,503
AGCGGTGTTTCAGGATGTGAGGGCCCGCAGGAGCCG,666,837
GTCTTAGGTCGGAAGTCTGTGGTCCCTGTTCACATG,796,910
TGGCTACCCGGAAGGCGCGTTGGCTGCGGCTACGCA,549,926
GGTCACATCCTTTCCCTTCTGTGTCTCAGCCGCAGT,421,449
CCTCCAGGAAGCGATAAGTGACTGTGGTGGAGAGAG,663,620
GCGGAGTGTTACGTAGGAAGTGGTTGTGACGTCATT,1190,1540
TGGGCACGGGAGGAAGAGGCTGGGTGGTAAACAGGA,467,494
GCGCGGCTCAGGAAGCGACGCGGTTCAGGGAGCGAA,707,577
AAAACGCGGAAATACGGTGGCTGCGGCCCGCGGGCA,494,573
CTCCGGGAACAGCGGAAAAGGGACCGCATGAACCTC,900,1470
CCCGCTTCCGCGTTTTACTCGGTGCCCGCAGCGCCG,445,389
GGTTTTGGTAGGAAGGAAAGTGGTTTTCATAGGAAG,588,598
TCACTCCTCTTCCTTCCTGCCACCCACAGGGTCAGC,532,378
GGTTGCCCCCTTCCTCTCTGTGGCACACACAGACCT,474,345
TGGGGTTTCCTGGGGAGAAACTTAGCCCTACCACAC,527,485
GAAGTCACATCCTGTCTGTTGCGGCAGGGCACAGAG,1470,1520
GCCCCTCTTCCTGACTCACACAACCGCCTCTAGTCT,457,330
GATACTCTTCCTGTCATCCCATCCCCACAGCCTTAG,503,501
GACGGGATGTAGGTTTTCAGCCGTGGCCACAGGAGA,496,559
GGCCGGAAGCGCTCTCGTTGGCCCTGCGGCGCTGGA,2120,2800
TGGGGGCGGAAGCCTAAACCCCTCCCGCAGCCAGTC,625,627
GCTTTGCAGTTTCCTCTATGGAACACCACACACAGT,621,499
CCCCAGGTTGCTTCCGTTCTGGGAACCGCGTCCTCG,1190,984

Sequence,ETS1 binding intensity [1],ETS1 binding intensity [2]
GTCCCCCTTCCGGCTGCAGGTTGAGGTTTGGAACCT,511,560
GCAAGGTGGAGAGGAGGATGTGGCTTACCAGCAATT,1280,1990
CTCTTCTCAGGAAGGGGCTGTGGGATGTAGGATTCC,638,610
CAGTCTCCTTCCGCGTCACCTCTGTGACCGCTGTGC,414,583
CAGAGACACCTGCGGAAGCCACAGGGAGGTCACAGA,495,613
TGAGTCATTTCCTGGGTGGGGGCCACAAGACCAGGT,540,553
GCTGTAGGAAATGTTATTCGCCGCGGTCAGGACAGG,546,710
TGTTTACTTCCTGGAGGCACTTTGGTTTTTCTTTCT,490,325
CCAGATTAGGAAACCCACCCGGCCCACAAAAAGCGG,445,302
ATGACTTCGAGGAAGTCTTCAGAAACCACAGGCTGA,405,1430
CGAGCTATTTACTTCCTGCGGGTGCACAGGCTGTGA,654,475
CCGGGAGGGACGGAGGATGTGTGGTTCTGTCTCCTT,673,553
GCACCATCTCCCGACTTCCGCGGTGTCCCAGGTCCT,559,434
CCGTGTCAGTGAGGATGTGGGCTGCCGGGCTGGGCG,491,753
GATCTGCTTGGCTTCCTGTGGTCGCTGACTCACAGT,905,1010
GACAGGATACAAGAATTCCGCGGACTGCCGCAGTCG,642,649
TGTTTGTTTCCGAAGATTAGCCAGCCTGCGGTAGAG,437,605
TGAATCATGACAGAGGAAGTGTGGTTCTGTGATTAC,1760,2090
TGTGCTTTGTAGTGAGGATGTGGGTGCCTGCCTCAC,797,1010
ACCAGGATGTAGTTTAGCTTAGGGGTGGTTATATCG,603,494
TTTCTTCCTGTTTGCATCACCCCAAACCCACTATCA,514,469
TGGTGTGACCAGGATGTGAACCGCGGCAAGCTGCCT,995,992
TCAGTGCACTCGGATGTTGGCCGCAGTTGGGGTTAT,453,422
AATGGCGGGAAGTAAGAGGAATGTGGGCCTGACTGC,499,386
